# In paper PMC4336329 (PLoS ONE, 2015):
# Among all 310,000 compounds or so, about 14,000 (4.5%) showed an effect of 50% or more. The effect is printed as a negative number. This excerpt belongs to a sample that is enriched for strong results.
# Target: human ether-à-go-go-related gene (hERG) potassium channel (human, UniProt Q12809)
# Experiment: primary screen, population patch clamp on CHO cells stably expressing hERG; higher = less effect of the substance
# 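Also: peak tail current of the secondary pulse compared with the same well before compound.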
# Chain of human ether-à-go-go-related gene (hERG) potassium channel (Q12809 whole entry, looked up): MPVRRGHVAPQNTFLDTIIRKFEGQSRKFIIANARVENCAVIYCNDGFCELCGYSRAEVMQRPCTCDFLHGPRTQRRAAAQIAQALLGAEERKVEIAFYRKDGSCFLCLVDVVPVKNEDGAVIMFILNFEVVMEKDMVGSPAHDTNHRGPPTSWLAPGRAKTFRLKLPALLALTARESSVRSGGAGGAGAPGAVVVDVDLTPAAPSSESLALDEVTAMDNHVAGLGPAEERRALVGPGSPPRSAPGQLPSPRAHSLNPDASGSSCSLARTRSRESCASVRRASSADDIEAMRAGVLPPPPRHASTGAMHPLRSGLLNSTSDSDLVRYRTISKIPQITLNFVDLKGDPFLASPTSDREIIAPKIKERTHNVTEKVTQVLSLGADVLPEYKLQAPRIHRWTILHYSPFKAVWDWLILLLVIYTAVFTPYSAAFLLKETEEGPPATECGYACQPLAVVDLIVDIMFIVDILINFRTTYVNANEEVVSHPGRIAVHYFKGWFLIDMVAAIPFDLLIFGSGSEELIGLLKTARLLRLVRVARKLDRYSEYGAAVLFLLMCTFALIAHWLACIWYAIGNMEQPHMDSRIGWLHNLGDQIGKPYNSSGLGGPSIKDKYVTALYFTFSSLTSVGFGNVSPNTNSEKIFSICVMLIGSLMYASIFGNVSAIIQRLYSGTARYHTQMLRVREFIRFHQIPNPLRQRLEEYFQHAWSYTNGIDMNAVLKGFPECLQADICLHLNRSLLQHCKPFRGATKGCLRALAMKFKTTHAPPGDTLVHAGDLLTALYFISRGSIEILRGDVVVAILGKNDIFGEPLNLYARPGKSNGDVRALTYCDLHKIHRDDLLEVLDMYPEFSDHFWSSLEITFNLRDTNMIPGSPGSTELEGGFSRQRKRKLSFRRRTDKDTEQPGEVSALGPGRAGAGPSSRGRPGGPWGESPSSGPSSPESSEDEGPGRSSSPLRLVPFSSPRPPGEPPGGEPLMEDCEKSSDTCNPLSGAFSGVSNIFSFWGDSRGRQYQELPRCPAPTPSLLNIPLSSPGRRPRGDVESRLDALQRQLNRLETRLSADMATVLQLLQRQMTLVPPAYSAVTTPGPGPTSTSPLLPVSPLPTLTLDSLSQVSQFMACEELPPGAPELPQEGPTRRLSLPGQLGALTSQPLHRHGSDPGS
row,Structure (SMILES),"hERG current change (%, negative = inhibition) at 10uM [%]"
1,CCOc1ccccc1CNC(=O)c1nn(CC)cc1[N+](=O)[O-],9.07
2,COc1cc(O)c(C(CCN2CCOCC2)c2ccc(N(C)C)cc2)c(OC)c1 (stereo not shown),7.96
3,COC(=O)c1ccccc1NC(=O)CN1CCCCCC1,8
4,O=c1cc(Nc2ccc3c(c2)OCCO3)[nH]c(=O)n1-c1ccc(Cl)cc1,-0.327
5,Cn1c(=O)[nH]c(=O)c2c1nc(N1CCCCC1)n2CC(O)COc1ccc([N+](=O)[O-])cc1 (stereo not shown),-69.8
6,CCOC(=O)N1CCN(C(=O)Nc2cccc(Cl)c2)CC1,2.81
7,Cc1nn(CC#N)c(=O)n1-c1ccccc1F,10.8
8,CCOC(=O)c1cccc(P(=O)(C(C)(C)C)C(C)(C)C)c1,17.1
9,COC(=O)c1cc(-c2cccc([N+](=O)[O-])c2)c2c(=O)[nH]c(=O)n(C)c2n1,6.48
10,CCCc1nc2oc3c(NCc4ccccn4)ncnc3c2c2c1COC(C)(C)C2,-17.8
11,COc1ccc(-c2noc(=O)n2Cc2ccccc2Cl)cc1,-8.73
12,Cc1cc(C)c(S(=O)(=O)N2CCCOC2CNC(=O)C(=O)NCc2cccs2)c(C)c1 (stereo not shown),-8.31
13,O=C(NCc1ccccc1)C1(CC2CC(c3ccccc3)=NO2)CCNCC1 (stereo not shown),-7.21
14,O=C(Nc1cccc(F)c1)Nc1ccc(Cl)cn1,7.51
15,CN(C)CCN1C(=O)c2oc3ccc(F)cc3c(=O)c2C1c1ccncc1 (stereo not shown),-2
16,O=C(/C=C/c1ccc([N+](=O)[O-])cc1)NC1CC2CCC1C2 (stereo not shown),-67.8
17,O=C(Cn1cnc2ccccc21)OCC(=O)N1CCCc2ccccc21,8.8
18,O=Cc1ccccc1-c1cn(CN2C(=O)c3ccccc3C2=O)nn1,3.42
19,CCOC(=O)c1ccc(NC(=O)CN(C)S(=O)(=O)c2ccc(OC)cc2)cc1,6.82
20,CCCCCCCCCCCCCCCCn1cc[n+](C)c1.[Br-],-18.4
21,Cc1cc(C)cc(N(CC(=O)NC2CCCC2)C(=O)CNC(=O)c2cccs2)c1,18
22,CCOc1ccccc1N1CCN(Cc2c(C)n(C)n(-c3ccccc3)c2=O)CC1,-20.5

row,Structure (SMILES),"hERG current change (%, negative = inhibition) at 10uM [%]"
1,Cc1cccc(NC(=O)NCCN2CCCCC2)c1,-25
2,CCOC(=O)C(NC(C)=O)C(=O)Nc1ccc(C)cc1C (stereo not shown),15.7
3,CCC1C(=O)N=C(SCC(=O)Nc2cccc3ccccc23)NC1=O (stereo not shown),-7.84
4,O=C(CCCn1c(SCC(=O)NC2CCCCC2)nc2ccccc2c1=O)NCC1CCCO1 (stereo not shown),-61.5
5,O=C(OCC(=O)N1CCN(C(=O)c2ccco2)CC1)c1cccc(S(=O)(=O)N2CCc3ccccc32)c1,-84
6,O=C(CSc1nc2ccccc2s1)N1CCN(C(=O)c2ccco2)CC1,-41.3
7,Nc1nonc1-n1nnc(C(=O)N/N=C/c2cccc(Cl)c2)c1CN1CCCCCC1,18.4
8,CC(=O)CCS(=O)(=O)c1ccc(C)c(C)c1,1.19
9,Cn1c(N2CCN(C(=O)Nc3ccc(F)cc3)CC2)nc2ccccc21,-55.8
10,CCCCCC1CC(CC(=O)Nc2nncs2)C(=O)O1 (stereo not shown),-8.91
11,O=P(C(c1ccc2c(c1)OCO2)N1CCOCC1)(N1CCOCC1)N1CCOCC1 (stereo not shown),4.64
12,CSc1ncc(CN2CCCC(C(=O)Nc3ccc(-c4ccco4)cc3)C2)cn1 (stereo not shown),11.1
13,O=C(CN1C(=O)NC2(CCCc3ccccc32)C1=O)N1CCN(C(=O)c2ccco2)CC1 (stereo not shown),-34.3
14,Cc1ccc2c(c1)C(O)(CC(=O)c1ccc(C)s1)C(=O)N2 (stereo not shown),21.4
15,CCOC(=O)c1ccc(NC(=O)COc2ccccc2CNCCO)cc1,-24
16,CC(C)N1CCN(C(=O)c2ccc(OC3CCN(CCc4ccccc4)CC3)cc2)CC1,-0.0142
17,c1ccc(-c2ccc(-c3[nH]ncc3CN3CCC(N4CCSCC4)CC3)cc2)cc1,-80.7
18,CCCCOc1cc(C(=O)OCCN(CC)CC)ccc1N.Cl,-53.6
19,CCc1ccc(CN2CCC(C(=O)Nc3ccc(Oc4ccccc4)nc3)CC2)o1,-58.9
20,COc1cccc(CNCCc2ccc3c(c2)OCO3)c1OC.O=C(O)C(=O)O,-15.5
21,O=C(CCN1CCN(c2ccccc2F)CC1)Nc1ccc2c(c1)OCO2,-27.6
